# Measured values from PubChem BioAssay.
# Values joined by “and” are separate entries in the source; they are usually repeats but may differ in a detail not shown here. Equal entries are not always repeated. Some structures have more than one record in an assay (separate samples or runs), and their calls can disagree. Active and inactive are the calls of the source.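 How the source made its calls, unless noted: active means inhibition at or above 50% relative to wild type and mutant plate controls; inactive means inhibition below 50%.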
# Columns and labels:
# [1] = inhibitors of TNFa-induced NFkB p65 translocation, primary screen, imaging, HUVEC, MLSMR starter and 10KST1 sets (AID 438;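 active means inhibition above 20% together with a positive visual image hit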;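 further: compound added about 3h40 before a 20 min TNFalpha stimulation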;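 on inhibition: signal is the nuclear over cytoplasmic p65 intensity ratio per well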); conditions: HUVEC TNFa-induced p65 nuclear translocation; cell count: measured here: nuclei count (cytotoxicity indicator), at 2.08 µM; inhibition: at 2 µM, stronger effect = higher value, 0% TNFa-plus-vehicle, 100% no-TNFa wells
# [2] = inhibitors of mutant huntingtin aggregation, primary screen, imaging, exon1htt(103Q)mCFP cells, high-content imaging (AID 483;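 active means visual image review flags a hit and inhibition of aggregation exceeds 20%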;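 further: compound exposure lasted 3 days before fixation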;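 on nuclei count: percent of the per-plate median nuclei count of sample wells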); conditions: exon1htt(103Q)mCFP cell line, aggregate imaging, at 2 µM; inhibition of aggregation: stronger effect = higher value; nuclei count: measured here: cell count, toxicity
# [3] = inhibitors of E-selectin induction by TNFa, primary screen, imaging, HUVEC, immunofluorescence, MLSMR starter and 10KST1 sets (AID 487;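 active means visually confirmed hit in the image check and inhibition above 20%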;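 on inhibition: signal is fraction of cell area covered by stained E-selectin grains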;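 on nuclei count: 100% = median nuclei count of all wells on the same plate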); conditions: HUVEC TNFalpha-induced E-selectin immunofluorescence imaging, at 2 µM; inhibition: stronger effect = higher value; nuclei count: measured here: cell number, toxicity
# [4] = DUSP6 inhibitors restoring Erk phosphorylation by chemical complementation, primary imaging in DUSP6-transfected HeLa (AID 609;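 active means compounds giving at least 50% inhibition in the cell-based MKP-3 phosphatase rescue imaging test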;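 on inhibition: phospho-Erk level distribution per well compared with pooled transfected vehicle control wells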); conditions: HeLa MKP-3 transfected, phospho-Erk imaging KS statistic, at 10 µM, cells stimulated with TPA for 15 min
# [5] = target: Dual specificity protein phosphatase 6 (Homo sapiens) (UniProt Q16828); assay: as above; conditions: HeLa MKP-3 transfected, phospho-Erk imaging KS statistic; at 10 µM; stronger effect = higher value; cells stimulated with TPA for 15 min
# Dual specificity protein phosphatase 6 (Homo sapiens), sequence (Q16828 whole entry, looked up): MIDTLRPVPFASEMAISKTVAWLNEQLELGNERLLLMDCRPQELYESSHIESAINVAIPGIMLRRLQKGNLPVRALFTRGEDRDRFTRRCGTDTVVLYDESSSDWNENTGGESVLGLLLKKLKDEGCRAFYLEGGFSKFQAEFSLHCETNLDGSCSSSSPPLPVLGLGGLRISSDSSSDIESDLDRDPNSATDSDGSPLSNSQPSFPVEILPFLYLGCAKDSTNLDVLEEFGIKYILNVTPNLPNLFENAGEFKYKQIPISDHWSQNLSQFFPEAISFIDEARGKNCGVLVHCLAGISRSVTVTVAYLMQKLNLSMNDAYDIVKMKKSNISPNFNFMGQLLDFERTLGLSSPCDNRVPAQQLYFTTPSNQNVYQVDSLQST
# [6] = target: Voltage-gated potassium channel subunit beta-2 (Rattus norvegicus) (UniProt P62483); assay: KvBeta enzyme negative modulators, primary screen, biochemical, NADPH fluorescence (AID 622;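 active means fluorescence slope higher than the sample average by over 3 SD, cut at about -0.22 in these data, passing the limit was not always enough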;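 further: slope of raw intensity against log time taken from 70 to 1610 s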); conditions: recombinant KvBeta, 4-cyanobenzaldehyde reduction, at 10 µM, stronger effect = higher value
# Voltage-gated potassium channel subunit beta-2 (Rattus norvegicus), sequence (P62483 whole entry, looked up): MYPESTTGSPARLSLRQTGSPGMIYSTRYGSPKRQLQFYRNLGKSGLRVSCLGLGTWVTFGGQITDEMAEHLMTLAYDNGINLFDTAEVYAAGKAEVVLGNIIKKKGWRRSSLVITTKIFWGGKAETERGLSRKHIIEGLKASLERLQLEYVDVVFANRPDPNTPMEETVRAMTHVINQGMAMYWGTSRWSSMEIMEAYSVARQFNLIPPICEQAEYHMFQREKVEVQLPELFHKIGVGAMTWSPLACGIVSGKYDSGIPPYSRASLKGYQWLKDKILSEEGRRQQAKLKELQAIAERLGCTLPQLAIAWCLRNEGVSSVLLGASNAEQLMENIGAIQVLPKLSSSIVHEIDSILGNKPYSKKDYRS
# [7] = target: Voltage-gated potassium channel subunit beta-2 (Rattus norvegicus) (UniProt P62483); assay: KvBeta positive modulators, primary screen, biochemical, NADPH fluorescence (AID 623;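 active means NADPH fluorescence slope more negative than the mean of all samples by about 3 SD, 99.7% confidence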;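 further: fluorescence intensity change per second fitted from 20 to 320 s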); conditions: Recombinant KvBeta, NADPH fluorescence decrease slope, 10 min; at 10 µM; stronger effect = lower value
# [8] = target: Alpha-2C adrenergic receptor (Homo sapiens) (UniProt P18825); assay: modulators of alpha2C/GIRK thallium flux, primary screen, cell-based, HEK293 alpha2C/GIRK1/2 (AID 624;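 active means fluorescence slope after compound addition differing from the mean of all screened samples at 99.7% confidence, in either direction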;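 further: slope of fluorescence ratio to pre-addition baseline per second over 15 to 24 s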); conditions: thallium flux BTC fluorescence, at 10 µM, actives lie on both sides
# Alpha-2C adrenergic receptor (Homo sapiens), sequence (P18825 whole entry, looked up): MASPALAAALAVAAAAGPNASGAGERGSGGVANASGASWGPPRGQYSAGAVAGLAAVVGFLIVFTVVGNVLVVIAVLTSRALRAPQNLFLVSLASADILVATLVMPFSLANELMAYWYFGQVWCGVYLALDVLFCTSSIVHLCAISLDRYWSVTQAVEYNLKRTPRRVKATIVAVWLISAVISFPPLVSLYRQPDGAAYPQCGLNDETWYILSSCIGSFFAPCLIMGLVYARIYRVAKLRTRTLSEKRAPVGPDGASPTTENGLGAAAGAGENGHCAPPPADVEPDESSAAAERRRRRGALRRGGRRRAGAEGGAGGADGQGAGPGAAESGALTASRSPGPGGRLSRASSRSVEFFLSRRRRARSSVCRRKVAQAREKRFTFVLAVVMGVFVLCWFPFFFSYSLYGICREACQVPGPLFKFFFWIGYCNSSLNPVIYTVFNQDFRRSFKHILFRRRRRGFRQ
# [9] = inhibitors of larval lipid processing in zebrafish, primary screen, whole organism, PED6 fluorescence, gall bladder and intestine (AID 686;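 active means a full or partial loss of lipid-probe fluorescence in the fish gall bladder, intestine or both, judged by eye; inactive means no fluorescence loss, or compound toxic to the fish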;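 further: larvae 5 to 7 days old with five fish per well; signal comes from phospholipase A2 cleavage of quenched PED6 carried via bile; overnight exposure to compound and PED6 before scoring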); conditions: Zebrafish larvae PED6 lipid processing, fluorescence scoring; screened at 20 µM (by protocol)
# [10] = inhibitors of Chlamydomonas gravitaxis, primary screen, whole organism, Chlamydomonas reinhardtii, WT vs cilia-less mutant, absorbance, 96-well (AID 463189); conditions: OD600 absorbance, 2 days, at 10 µM, stronger effect = higher value;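 further: 0% = wild type cc124 cells in DMSO and 100% = ciliumless bld1 mutant cells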
# [11] = inhibitors of Sendai virus-induced IRF3 signaling, primary screen, TLR/RLR signaling modifier project, cell-based, Sendai virus stimulus, luciferase, 10K MLSCN set (AID 602276;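 active means inhibition at or above 50% at 10 µM; inactive means inhibition below 50%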;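 further: firefly luciferase from ISG56 promoter only with Renilla not read in this screen; 0% = Sendai virus plus DMSO and 100% = medium plus DMSO without virus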); conditions: HEK293 RL24 IRF3 luciferase reporter, at 10 µM, stronger effect = higher value
# [12] = inhibitors of poly I:C-induced TLR3 signaling, primary screen, cell-based, poly I:C stimulus, luciferase, 10K MLSCN set (AID 602277;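 active means inhibition of the reporter signal at or above 50%; inactive means inhibition below 50%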); conditions: HEK293-TLR3 RL24 IRF3 luciferase reporter, at 10 µM, stronger effect = higher value
# [13] = measured here: cell density z-score
# [14] = measured here: nuclear c-Myc green intensity z-score
# [15] = measured here: nuclear pErk red intensity z-score, stronger effect = higher value
SMILES,cell count [1],inhibition [1],inhibition of aggregation [2],nuclei count [2] [%],inhibition [3],nuclei count [3] [%],"z-score [4, 13]","z-score [4, 14]","z-score [4, 15]",inhibition [5],fluorescence slope [6],NADPH fluorescence slope [7],slope [8],outcome [9],inhibition [10],inhibition [11],inhibition [12]
CCn1cc(C(=O)NCc2ccco2)c(=O)c2cc(F)c(N3CCN(C(=O)c4ccco4)CC3)cc21,380,16.3% (inactive),13.6% (inactive),99.3,-117% (inactive),118,2.14,-0.717,0.644,19.4% (inactive),-0.279 (inactive),2.6e-05 (inactive),0.00489 (inactive),inactive,-7.6% (inactive),14.3% (inactive),13.7% (inactive)
COc1ccccc1N1CCN(CC(O)COc2cccc3ccccc23)CC1 (stereo not given),617,-3.6% (inactive),-18.7% (inactive),108,-26.2% (inactive),107,0.673,-1.31,-2.39,8% (inactive),-0.431 (inactive),-7.7e-05 (inactive),0.00349 (inactive),inactive,7.05% (inactive) and 42.9% (inactive),16.5% (inactive),36.9% (inactive)
CCN(CC)S(=O)(=O)c1cccc2c(N(C)C)cccc12,503,-2.1% (inactive),14.8% (inactive),95.3,-84.9% (inactive),128,0.324,-0.162,1.65,0.671% (inactive),-0.177 (active),-1.3e-05 (inactive),0.00311 (inactive),inactive,25.1% (inactive),-4.35% (inactive),-4.09% (inactive)
CCOC(=O)CC(=O)CSc1[nH]c(=O)cc(C)c1C#N,653,-6% (inactive),5.4% (inactive),96.3,28.4% (inactive),132,-1.3,0.221,-0.165,11% (inactive),-0.403 (inactive),-6.7e-05 (inactive),0.0053 (inactive),inactive,6.76% (inactive),3.57% (inactive),10% (inactive)
COCCOC(=O)c1c(C)nc(SCC(=O)Nc2ccc(OC)cc2)c(C#N)c1-c1ccco1,386,-17.9% (inactive),-11.5% (inactive),76,-23.1% (inactive),90,-0.584,-0.072,-0.599,-6.59% (inactive),-0.422 (inactive),-2.9e-05 (inactive),0.00733 (inactive),inactive,-0.332% (inactive),16.9% (inactive),12.1% (inactive)
C=CCn1cnc2c(c1=O)c1nc3ccccc3nc1n2-c1ccc(C)cc1,548,-5.7% (inactive),-8.4% (inactive),100,-70.3% (inactive),132,-0.575,-1.45,1.52,-2.07% (inactive),-0.354 (inactive),-6.7e-05 (inactive),0.00438 (inactive),inactive,15.4% (inactive),15.3% (inactive),10% (inactive)
CC1(C)Cc2c(sc3c2C2=NCCN2C=N3)CS1,632,-2.6% (inactive),-1.3% (inactive),109,-26.4% (inactive),138,1.38,0.227,-1.08,11.3% (inactive),-0.487 (inactive),-0.000119 (inactive),0.00445 (inactive),inactive,-8.31% (inactive),0.61% (inactive),4.84% (inactive)
N=c1c[n+](N2CCOCC2)[n-]o1,605,-7.1% (inactive),4.6% (inactive),86.9,-109% (inactive),139,0.144,-0.44,0.201,-8.38% (inactive),-0.496 (inactive),-5.7e-05 (inactive),0.00445 (inactive),inactive,5.26% (inactive) and -2.73% (inactive),19.5% (inactive),43.7% (inactive)
COc1cc([C@@H]2c3cc4c(cc3[C@H](O)[C@H]3COC(=O)[C@H]23)OCO4)cc(OC)c1OC,436,21.5% (active),-118% (inactive),1.5,-226% (inactive),86.2,0.542,-0.666,-0.822,-6.41% (inactive),-0.472 (inactive),-0.000104 (inactive),0.00519 (inactive),inactive,0.865% (inactive),33.7% (inactive),81.6% (active)
CC[C@]1(O)CC2CN(CCc3c([nH]c4ccccc34)[C@@](C(=O)OC)(c3cc4c(cc3OC)N(C=O)[C@H]3[C@@](O)(C(=O)OC)[C@H](OC(C)=O)[C@]5(CC)C=CCN6CC[C@]43[C@@H]65)C2)C1 (stereo not given in full),496,31.7% (active),-69.9% (inactive),1.5,-122% (inactive),76.8,0.276,-0.499,1.19,27.9% (inactive),-0.439 (inactive),-3.8e-07 (inactive),0.00563 (inactive),inactive,-2.94% (inactive),32.7% (inactive),85.7% (active)
CCCC(=O)Nc1ncnc2c1ncn2[C@@H]1O[C@@H]2COP(=O)(O)O[C@H]2[C@H]1OC(=O)CCC,447,15.4% (inactive),14.3% (inactive),96.1,-67.8% (inactive),127,0.217,0.395,0.177,21.2% (inactive),-0.511 (inactive),-7.6e-06 (inactive),0.00504 (inactive),inactive,29.3% (inactive),18.6% (inactive),40.7% (inactive)
Cn1c(=O)c2[nH]cnc2n(C)c1=O,656,-1.4% (inactive),12.3% (inactive),83.7,-74.2% (inactive),142,-0.0459,0.0873,-0.896,19% (inactive),-0.453 (inactive),-2.6e-05 (inactive),0.00501 (inactive),inactive,-1.38% (inactive) and -11.3% (inactive),6.67% (inactive),32.1% (inactive)
Cc1nn(C)cc1C1C2=C(CC(C)(C)CC2=O)OC2=C1C(=O)CC(C)(C)C2,616,-2.2% (inactive),2.2% (inactive),108,-77.9% (inactive),140,0.812,0.307,-0.678,2.46% (inactive),-0.337 (inactive),-6.9e-06 (inactive),0.00477 (inactive),inactive,1.65% (inactive),10.6% (inactive),18% (inactive)
O=C(O)c1ccccc1Nc1cccc(C(F)(F)F)c1,626,3.3% (inactive),-7.4% (inactive),99.3,-44.4% (inactive),131,0.0659,0.639,-1.06,23.4% (inactive),-0.455 (inactive),-3.9e-05 (inactive),0.00472 (inactive),inactive,-7.16% (inactive),5.42% (inactive),28.4% (inactive)
Cc1ccc(Cl)c(Nc2ccccc2C(=O)O)c1Cl,583,1.3% (inactive),12.3% (inactive),91.1,-70.5% (inactive),95.9,-0.43,-0.511,-0.695,-8.38% (inactive),-0.487 (inactive),-4.2e-05 (inactive),0.00556 (inactive),inactive,20.2% (inactive) and 61% (active),16.4% (inactive),40.3% (inactive)
CC(C)(C)NCC(O)COc1cccc2c1C[C@H](O)[C@H](O)C2 (stereo not given in full),666,3.8% (inactive),-15.5% (inactive),101,-100% (inactive),118,0.108,0.144,1.49,-0.828% (inactive),-0.441 (inactive),-2.9e-05 (inactive),0.00396 (inactive),inactive,18.1% (inactive),9.2% (inactive),32.8% (inactive)
CN(Cc1ccccc1)Cc1c[nH]c2ccccc12,531,-15.1% (inactive),-1% (inactive),83.3,-35.1% (inactive),121,-0.293,-1.22,-1.11,-4.27% (inactive),-0.409 (inactive),-4.2e-05 (inactive),0.00379 (inactive),inactive,22.7% (inactive),13.3% (inactive),24.2% (inactive)
CN(CCO)CC(O)Cn1cnc2c1c(=O)n(C)c(=O)n2C (stereo not given) (tested in a mixture with another compound),638,-0.3% (inactive),1.1% (inactive),103,6.8% (inactive),125,0.569,0.0927,0.334,10.2% (inactive),-0.511 (inactive),-6e-05 (inactive),0.00421 (inactive),inactive,-10.3% (inactive),3.79% (inactive),33.4% (inactive)
COc1ccc(C2CC(=O)C(C=NCCN3CCOCC3)=C(O)C2)cc1 (stereo not given),379,-8.5% (inactive),0.1% (inactive),106,-118% (inactive),138,0.329,0.663,-0.587,-5.62% (inactive),-0.354 (inactive),9.4e-06 (inactive),0.00492 (inactive),inactive,7.09% (inactive),14.9% (inactive),20.5% (inactive)
c1ccc(SCc2nc3ccccc3[nH]2)nc1,407,-12.9% (inactive),-9.8% (inactive),107,-65.1% (inactive),119,0.727,0.54,-0.488,9.39% (inactive),-0.624 (inactive),-2.9e-05 (inactive),0.00427 (inactive),inactive; toxic,13.1% (inactive),-49.8% (inactive),-119% (inactive)
